In PubChem BioAssay (Tox21):
Results filed as inconclusive are left out. The source made the active and inactive calls. Calls follow the shape of the dose curve; as a rule, active = well fitted curve in the direction sought with a large enough effect in the repeat runs; inconclusive = weak or mixed curves; inactive = no such curve, though single readings can be large; an effect the other way counts as inactive or inconclusive.

Key:
[1] = qHTS RealTime-Glo MT Cell Viability Assay in HEK293 cells - 32 hour (AID 1224868); also: top concentration of the series differs between compounds; nearly all actives have a fitted effect of over 50% in size
Procedure, shortened: (§1)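 HEK293 cells seeded with NanoLuc/prosubstrate reagent, rested 5 h at 37 C, then dosed and kept at 37 C up to 40 h. Nonlytic real-time luminescence from viable cells read at 0, 8, 16, 24, 32 and 40 h.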

[2] = A CellTox Green Cytotoxicity Assay to monitor cytotoxicity in HEK293 cells - 0 hour (AID 1224869); also: nearly all actives have a fitted effect of over 50% in size
Procedure, shortened: (§2)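 Fluorescence from a DNA-binding dye excluded by viable cells was measured repeatedly in the same HEK293 wells (600 cells/well) during continuous compound exposure at 37 C. Each assay gives one read point: 0, 8, 16, 24, 32 or 40 h.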

[3] = qHTS RealTime-Glo MT Cell Viability Assay in HepG2 cells - 40 hour (AID 1224870); also: nearly all actives have a fitted effect of over 50% in size
Procedure, shortened: (§3)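 HepG2 cells mixed with RealTime-Glo MT reagents (NanoLuc plus cell-permeant prosubstrate) were seeded at 600 cells/well, incubated 5 h at 37 C/5% CO2, then pinned with compounds in DMSO; nonlytic luminescence tracked viability during 40 h treatment.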

[4] = A CellTox Green Cytotoxicity Assay to monitor cytotoxicity in HEK293 cells - 40 hour (AID 1224871); also: nearly all actives have a fitted effect of over 45% in size
Procedure, shortened: as §2

[5] = qHTS RealTime-Glo MT Cell Viability Assay in HEK293 cells - 16 hour (AID 1224872); also: top concentration of the series differs between compounds; nearly all actives have a fitted effect of over 50% in size
Procedure, shortened: as §1

[6] = qHTS RealTime-Glo MT Cell Viability Assay in HepG2 cells - 8 hour (AID 1224873); also: nearly all actives have a fitted effect of over 55% in size
Procedure, shortened: as §3

[7] = qHTS RealTime-Glo MT Cell Viability Assay in HEK293 cells - 40 hour (AID 1224874); settings: RealTime-Glo luminescence; max response: hits give low values; also: nearly all actives have a fitted effect of over 50% in size
Procedure, shortened: (§4)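 Luminescence, which tracks viable cell number through reduction of the prosubstrate to a NanoLuc substrate, was read over continuous 37 C culture. Cells (600/well) were premixed with reagent and rested 5 h before 23 nL of compound in DMSO was pinned.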

[8] = A CellTox Green Cytotoxicity Assay to monitor cytotoxicity in HEK293 cells - 24 hour (AID 1224875); also: series mostly up to about 77 µM; nearly all actives have a fitted effect of over 45% in size
Procedure, shortened: as §2

[9] = qHTS RealTime-Glo MT Cell Viability Assay in HepG2 cells - 32 hour (AID 1224877); also: nearly all actives have a fitted effect of over 55% in size
Procedure, shortened: (§5)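 HepG2 cells (600/well) were dispensed with RealTime-Glo reagents, incubated 5 h at 37 °C, then treated with compounds in DMSO for up to 40 h. Nonlytic NanoLuc luminescence reflecting viable cells was read at each stated time point.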

[10] = qHTS RealTime-Glo MT Cell Viability Assay in HEK293 cells - 0 hour (AID 1224880); also: top concentration of the series differs between compounds; nearly all actives have a fitted effect of over 45% in size
Procedure, shortened: as §4

[11] = A CellTox Green Cytotoxicity Assay to monitor cytotoxicity in HEK293 cells - 32 hour (AID 1224881); also: nearly all actives have a fitted effect of over 40% in size
Procedure, shortened: as §2

[12] = A CellTox Green Cytotoxicity Assay to monitor cytotoxicity in HepG2 cells - 0 hour (AID 1224882); also: nearly all actives have a fitted effect of over 35% in size
Procedure, shortened: (§6)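 Real-time cytotoxicity: fluorescence of a cell-impermeant cyanine dye binding DNA of dead HepG2 cells, measured repeatedly (0–40 h) during compound exposure at 37 C. Cells seeded 600/well with reagent, dosed after 5 h.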

[13] = A CellTox Green Cytotoxicity Assay to monitor cytotoxicity in HEK293 cells - 8 hour (AID 1224884); also: nearly all actives have a fitted effect of over 35% in size
Procedure, shortened: as §2

[14] = qHTS RealTime-Glo MT Cell Viability Assay in HepG2 cells - 16 hour (AID 1224885); also: nearly all actives have a fitted effect of over 50% in size
Procedure, shortened: as §5

[15] = A CellTox Green Cytotoxicity Assay to monitor cytotoxicity in HepG2 cells - 16 hour (AID 1224876); also: nearly all actives have a fitted effect of over 45% in size
Procedure, shortened: as §6

[16] = A CellTox Green Cytotoxicity Assay to monitor cytotoxicity in HepG2 cells - 40 hour (AID 1224879); also: nearly all actives have a fitted effect of over 40% in size
Procedure, shortened: as §6

[17] = A CellTox Green Cytotoxicity Assay to monitor cytotoxicity in HepG2 cells - 32 hour (AID 1224883); also: nearly all actives have a fitted effect of over 50% in size
Procedure, shortened: as §6

[18] = A CellTox Green Cytotoxicity Assay to monitor cytotoxicity in HepG2 cells - 24 hour (AID 1224878); also: nearly all actives have a fitted effect of over 45% in size
Procedure, shortened: as §6
% is scaled to controls: 0 for no effect and ±100 for the full control effect.

CNC(=O)C(c1ccccc1)c1ccccc1
inactive: Potency [1] | Potency [2] | outcome [3] | Potency [4] | Potency [5] | outcome [6] | max response [7] 0.511% | Potency [8] | outcome [9] | outcome [10] | Potency [11] | Potency [12] | Potency [13] | outcome [14]

CC(C)CCO
inactive: Potency [1] | Potency [2] | Potency [4] | Potency [5] | max response [7] 3.55% | Potency [8] | Potency [15] | Potency [16] | outcome [10] | Potency [11] | Potency [17] | Potency [13]

SCCSCCS
inactive: Potency [1] | Potency [2] | outcome [3] | Potency [4] | Potency [5] | max response [7] -1.15% | Potency [8] | Potency [18] | Potency [16] | outcome [10] | Potency [11] | Potency [12] | Potency [17] | Potency [13] | outcome [14]

Nc1c(NC/C=C\COc2cc(CN3CCCCC3)ccn2)c(=O)c1=O
inactive: activity change, negative = cytotoxic [1] 2.38% [at 15.8 µM] | cytotoxicity [2] -1.89% [at 15.8 µM] | activity change, negative = cytotoxic [3] 1.19% [at 15.8 µM] | cytotoxicity increase [4] 6.78% [at 15.8 µM] | activity change, negative = cytotoxicity [5] 2.61% [at 15.8 µM] | viability change, negative = cytotoxic [6] 6.05% [at 15.8 µM] | max response [7] -0.39% | activity change [8] 3.31% [at 15.8 µM, hits give high values] | cytotoxicity increase [15] -12.5% [at 15.8 µM] | activity change, negative = cytotoxic [9] 0.449% [at 15.8 µM] | cytotoxicity [18] -15.2% [at 15.8 µM] | activity change, negative = cytotoxicity [10] 11.6% [at 15.8 µM] | cytotoxicity increase [11] 6.07% [at 15.8 µM] | cytotoxicity [12] -10.4% [at 15.8 µM] | cytotoxicity increase [17] -13.1% [at 15.8 µM] | cytotoxicity increase [13] 3.26% [at 15.8 µM] | activity change, negative = cytotoxic [14] 3.45% [at 15.8 µM]

CCOC(=O)C(=O)c1csc(NC=O)n1
inactive: Potency [1] | Potency [4] | Potency [5] | outcome [6] | max response [7] 0.45% | Potency [8] | Potency [16] | outcome [10] | Potency [11] | Potency [12] | Potency [17] | Potency [13] | outcome [14]

C[C@H](CCC(=O)O)[C@H]1CC[C@H]2[C@@H]3[C@H](O)C[C@@H]4C[C@H](O)CC[C@]4(C)[C@H]3C[C@H](O)[C@]12C
inactive: Potency [1] | Potency [2] | outcome [3] | Potency [4] | Potency [5] | outcome [6] | max response [7] -1.02% | Potency [8] | Potency [15] | outcome [9] | Potency [18] | outcome [10] | Potency [11] | Potency [12] | Potency [17] | Potency [13] | outcome [14]

CO/N=C(/C(=O)N[C@@H]1C(=O)N2C(C(=O)O)=C(Cn3nnc(C)n3)CS[C@H]12)c1csc(N)n1
inactive: Potency [1] | outcome [3] | Potency [4] | Potency [5] | outcome [6] | max response [7] 1.17% | Potency [8] | Potency [15] | outcome [9] | Potency [18] | Potency [16] | outcome [10] | Potency [11] | Potency [12] | Potency [17] | Potency [13] | outcome [14]

CCCCCCCCCCCCCC(=O)OC
inactive: Potency [1] | outcome [3] | Potency [4] | Potency [5] | outcome [6] | max response [7] 12.2% | Potency [8] | outcome [9] | Potency [18] | Potency [16] | outcome [10] | Potency [11] | Potency [12] | Potency [17] | Potency [13] | outcome [14]

CCCCC(CC)COC(=O)c1ccccc1 (stereo not given)
inactive: Potency [1] | Potency [2] | outcome [3] | Potency [4] | Potency [5] | outcome [6] | max response [7] 3.3% | Potency [8] | Potency [15] | outcome [9] | outcome [10] | Potency [11] | Potency [12] | Potency [17] | Potency [13] | outcome [14]

CC(C)CCCC(C)CC=O (stereo not given)
inactive: Potency [1] | Potency [2] | outcome [3] | Potency [5] | max response [7] 0.176% | Potency [8] | Potency [15] | outcome [9] | Potency [18] | Potency [16] | outcome [10] | Potency [11] | Potency [12] | Potency [17] | Potency [13] | outcome [14]

O=C(CN1CCN(Cc2ccc3c(c2)OCO3)CC1)N1c2ccccc2Sc2ccccc21
inactive: Potency [2] | outcome [3] | Potency [4] | Potency [5] | outcome [6] | Potency [8] | outcome [9] | Potency [18] | outcome [10] | Potency [11] | Potency [13] | outcome [14]
